G9a inh: qHTS Assay for Inhibitors of Histone Lysine Methyltransferase G9a; Histone-lysine N-methyltransferase EHMT2 (Homo sapiens), Q96KQ7; G9a H3K9 monomethylation, AlphaScreen, 2 h; Potency, µM (top dose mostly 102 µM), actives largely listed as inhibitors; 350,000 tested, 8.8% active; AID 504332, 2011; note: nearly all actives have a fitted effect of over 75% in size
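Chemiluminescent proximity detection of H3K9 monomethylation, read after 10 min bead incubation in the dark. Reaction: 20 nM G9a, 500 nM biotin-H3K9 peptide, 20 uM SAM cofactor, 2 h, room temperature, following 15 min enzyme-compound preincubation.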
Sfp PPTase inh: qHTS Assay for Inhibitors of Bacillus subtilis Sfp phosphopantetheinyl transferase (PPTase). 4'-phosphopantetheinyl transferase ffp (Bacillus subtilis), Q9F4F7. AID 1490, 2009. Biochemical Sfp PPTase activity, qHTS. 310,000 tested, 3.5% active. Potency, µM, usual class: inhibitors;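 note: the enzyme is Sfp with the accession as filed and its product quenches rhodamine fluorescence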
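Buffer: 50 mM Hepes-Na pH 7.6, 10 mM MgCl2, 0.01% Nonidet P-40, 0.01% BSA. Enzyme 15 nM, pre-exposed to compound 15 min; substrates then added and fluorescence change tracked over 30 min.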
VDR inh: Inhibitors of the vitamin D receptor (VDR): qHTS. 400,000 tested, 0.93% active. AID 504847, 2011. VDR-SRC2-3 peptide fluorescence polarization, 2 h. Potency, µM, actives largely listed as inhibitors. Vitamin D3 receptor (Homo sapiens), P11473
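FP read-out; VDR + SRC2-3 coactivator peptide; 23 nl compound by pintool; 2 h RT incubation; reagents held at 4 deg C, protected from light.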
MmCpn inh: Inhibitors of TCP-1 ring complex (TRiC) of Methanococcus maripaludis (MmCpn): qHTS; Chaperonin Mm-Cpn (Methanococcus maripaludis); purified Mm-Cpn ATPase, ADP Transcreener TR-FRET; Potency, µM (titrated, usually from 76.9 µM), hits mostly inhibitors; 330,000 tested, 0.031% active; AID 504842, 2011; note: nearly all actives have a fitted effect of over 80% in size
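Eu-cryptate anti-ADP/ADP-d2 competition gives a ratio inversely related to ADP. Enzyme at 25 nM was pre-exposed to compound for 10 min, then given 10 uM ATP for 30 min, 37°C throughout.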
CCT chaperon mod: High-Throughput Screening for Modulators of Cytosolic Chaperonin Activity; activity change, % (concentration not given with the values), hits read low; purified chaperonin ATPase assay, HTRF ADP detection, 30 min; 360,000 tested, 0.3% active; in the data active = activity change below about -30%
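We incubate TRiC, 40 or 20 nM final, with library compounds at 76 uM and 10 uM ATP for 30 min at 37 °C. ADP formed is detected with Transcreener HTRF reagents after 30 min at room temperature.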
PLK1 PBD inh: qHTS for Inhibitors of PLK1-PDB (polo-like kinase 1 - polo-box domain): Primary Screen | Serine/threonine-protein kinase PLK1 (Homo sapiens), P53350 | Plk1 PBD binding of FITC phosphopeptide, fluorescence polarization | Potency, µM, usual class: inhibitors | 360,000 tested, 2.8% active | AID 720504, 2013; note: series mostly up to about 57 µM; nearly all actives have a fitted effect of over 65% in size
Target sequence (P53350 whole entry, looked up, the tested form may be a part): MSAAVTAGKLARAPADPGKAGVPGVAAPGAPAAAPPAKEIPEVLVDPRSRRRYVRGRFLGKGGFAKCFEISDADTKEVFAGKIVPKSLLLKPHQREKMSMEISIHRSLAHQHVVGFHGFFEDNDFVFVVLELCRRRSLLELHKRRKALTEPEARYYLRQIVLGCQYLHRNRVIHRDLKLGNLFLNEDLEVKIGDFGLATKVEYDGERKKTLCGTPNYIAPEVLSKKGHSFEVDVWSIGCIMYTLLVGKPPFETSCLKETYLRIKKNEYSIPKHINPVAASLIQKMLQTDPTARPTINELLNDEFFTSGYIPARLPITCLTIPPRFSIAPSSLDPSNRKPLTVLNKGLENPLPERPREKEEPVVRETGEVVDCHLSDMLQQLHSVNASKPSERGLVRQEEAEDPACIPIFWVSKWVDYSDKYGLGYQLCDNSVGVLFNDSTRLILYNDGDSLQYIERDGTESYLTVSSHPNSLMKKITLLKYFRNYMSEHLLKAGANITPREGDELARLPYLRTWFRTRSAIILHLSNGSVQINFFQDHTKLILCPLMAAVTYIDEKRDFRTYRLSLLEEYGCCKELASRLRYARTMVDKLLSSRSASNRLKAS
Hits are given with their value; i = inactive; ? = inconclusive; nt = no result shown; ! = repeats disagree; [ ] = remark or other dose. Only some compounds are listed: those with a hit (about 10% of all), similar ones and a draw of the others. Unless noted, calls come from the whole dose curve; as a rule, active = well fitted curve in the direction sought with a large enough effect; inconclusive = small, poorly fitted or top-dose-only effect, or another doubt; inactive = no such curve, though single readings can be large; an effect the other way counts as inactive or inconclusive.

SMILES	G9a inh	Sfp PPTase inh	VDR inh	MmCpn inh	CCT chaperon mod	PLK1 PBD inh
O=[N+]([O-])c1ccc(Nc2nc(NCCO)nc(N3CCCC3)n2)cc1	44.7µM	i	i	i	i	i
CCCCC1=CC2=C(c3ccco3)C(=O)C(C)(OC(=O)c3ccc(OC)cc3)C(=O)C2=CN1Cc1ccc(OC)cc1 (stereo not given)	i	70.8µM!	nt	i	nt	nt
COC(=O)c1cc(Cl)c(NC(=O)c2ccc(C(C)(C)C)cc2)cc1OC	i	14µM	i	i	i	i
COc1ccccc1-c1c(C)nn2c(-c3ccccc3)cc(-c3ccccc3)nc12	i	nt	i	nt	nt	nt
O=C1CS(=O)(=O)C2(C(=O)N(Cc3cccc(F)c3)c3ccccc32)N1c1ccccc1 (stereo not given)	?	nt	i	nt	nt	nt
Cn1cnc2c1c(=O)n(Cc1cccc(F)c1)c(=O)n2C	?	i	i	i	i	i
O=c1onc2cnc3ccccc3n12	i[12.7 µM]	i	?	nt	nt	nt
CCCCc1nn2c(=O)cc(COC(=O)C(C)Oc3ccccc3)nc2s1 (stereo not given)	i	nt	i	nt	nt	nt
COc1ccc(CCNC(=O)CSCc2ccc([N+](=O)[O-])cc2)cc1OC	i	i	?	i	i	9.5µM
CC(=O)C1=C(O)C(=O)N(c2ccc(S(N)(=O)=O)cc2)C1c1ccc([N+](=O)[O-])cc1 (stereo not given)	i[0.501 µM]	i	i	i	i	i
COc1ccc2c(c1)nc(SCC(O)c1ccccc1)n2C (stereo not given)	i	i	i	i	i	i
O=S(=O)(Nc1ccc(F)c(C(F)(F)F)c1)c1ccc(N2CCCCS2(=O)=O)cc1	i	nt	i	nt	nt	nt
Cc1cccc(C)c1NC(=O)c1nc(S(=O)(=O)Cc2ccccc2)ncc1Cl	?	?	?	i	i	?
O=C(/C=C/c1ccco1)NCc1ccc(F)cc1	?	40µM	i	i	i	?
[N-]=C=C1C(=O)NC(=O)C([n+]2ccc(-c3ccncc3)cc2)C1c1ccccc1C(F)(F)F (stereo not given)	nt	50µM	28µM	i	i	?
CC(C)C(=O)OCc1cn(-c2ccc(Cl)c(Cl)c2)nn1	i	i	i	i	i	21µM
CCOC(=O)CSc1nc2c(sc3ccc([N+](=O)[O-])cc32)c(=O)n1Cc1ccco1	i	3.5µM	i	i	i	i
CC(C)(C)c1nn(-c2ccccc2)c2[nH]c(=O)c(CNc3ccc4c(c3)OCCO4)cc12	35µM	i	i	i	i	i
CCC(C)NCCOc1cccc(Br)c1 (stereo not given)	8.9µM	i	i	i	i	i
CCOC(=O)c1c(-c2ccc(C)cc2)csc1NC(=O)c1cc(-c2ccc(Cl)cc2)on1	i	nt	i	nt	nt	nt
Cc1cc(C)c(C(=O)COC(=O)c2cc([N+](=O)[O-])ccc2N2CCOCC2)cc1C	16µM	nt	i	i	i	i
CCOC(=O)Cc1csc(SCn2nnc3ccccc3c2=O)n1	45µM	i	i	i	i	i
COc1ccc(C(=O)NNC(=O)CSc2nc3c([nH]2)c(=O)n(C)c(=O)n3C)cc1	22µM	?	i	i	i	i
Cc1cc(C)nc(NC(=O)c2cc(-c3ccc(C)s3)nc3ccccc23)c1	i	i	i	?	i	i
O=[N+]([O-])c1ccc(-c2c[nH]c(=S)[nH]2)cc1	2µM	3.55µM	?	i	i	7.52µM
Cc1ccc(C)c(N2CCN(C(=S)Nc3ccc4nc(N5CCN(C)CC5)cc(C)c4c3)CC2)c1	39.8µM	i	i	i	i	i
Cc1ccc2c(c1)Cc1c(nc(-c3ccc(Cl)cc3)nc1SCC(=O)N1CCCCC1)O2	i	nt	i	nt	nt	nt
CN(CC(=O)Nc1ccccc1Cl)C(=O)c1ccc(N2CCCCCC2)c([N+](=O)[O-])c1	?	nt	i	i	i	i
CCCCc1ccc(NC(=O)COc2cccc3c(=O)n(C)ccc23)cc1	i	nt	i	nt	nt	nt
c1ccc2[nH]c(SCc3cn4ccccc4n3)nc2c1	44.7µM	i	i	i	i	i
